The source of these data is PubChem BioAssay (NCI).

About 83,000 compounds went through this panel and 20% of them were active in at least one assay; those are over-represented in the sample as a whole.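 Step 1: grow cells in 96-well plates. Step 2: add test compound at a single concentration. Step 3: incubate 48 h. Step 4: record percent growth.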 A number with no mark means an inactive call. How the source made its calls: active means growth percent below 10; inactive means the rest.

This test deals with TK-10 renal. Kind of test: NCI-60 one-dose screen, 48 h (100 = growth as untreated, 0 = no growth, -100 = all killed). To be noted: 10 µM.
For the compound `CCc1ccc(-c2ccc(-n3nc(C)c4c(N)nc(Cc5ccccc5)nc43)cc2)cc1`, the growth was 75%.
As to `O=C(Nc1ccc(F)cc1)c1cc2ccccc2cc1O`, the growth was 141%.
For the compound `Nc1nccc(OCCO)n1`, the growth is 90%.
Consider `O=C(CCCCNC(=O)c1nc(-c2ccccc2)n(-c2ccccc2)n1)NO`, for which the growth is 56%.
Next, `COc1cc(-c2nn(-c3ccc(NC(=O)NCCNS(=O)(=O)c4ccc(F)cc4)cc3)cc2-c2ccncc2)ccc1Cl`: 28.1%; `O=C(Nc1ccc2c(O)cc(S(=O)(=O)O)cc2c1)c1ccc([N+](=O)[O-])cc1`: 102%; `COC(=O)C1(O)NC(=C(C#N)C#N)C(C#N)=C1C(=O)c1ccc(OC)c(OC)c1` (stereo not given): 122%.
Take `C=CCn1c(SCC(=O)Nc2ccc(C(=O)/C=C/c3ccc(OC)cc3)cc2)nnc1-c1ccc(OC)c(OC)c1`: the growth was 110%.
Take `COc1cc(NC(=O)Nc2cnc(Nc3ccc(N4CCOCC4)cc3)nc2Oc2cccc(OC)c2)cc(OC)c1`: the growth is 54.7%.
For the compound `O=C(CCl)Nc1ccc(Cc2ccc(NC(=O)CCl)cc2)cc1`, the growth is 83.6%.
Consider `Cc1cc(SCc2ccccc2)nc(N)n1`, for which the growth is 107%.
Take `Cc1nn(-c2ccc(-c3ccc(OC(F)(F)F)cc3)cc2)c2nc(Cc3ccccc3)nc(N)c12`: the growth was 68.1%.
The result for `O=C(Nc1nc(-c2ccccc2)nc2c1sc(=S)n2-c1ccccc1)C(F)(F)F` reads 117%; that for `S=c1cnc2ccccc2[nH]1`, 112%.
Next, `O=C(CSc1nnc(-c2ccc(Cl)cc2)o1)Nc1ccc(C(=O)/C=C/c2ccc(Cl)cc2)cc1`: 118%.
